We go through 40 molecules from PubChem BioAssay (NCI).

This is part of a sample that, as a whole, favours compounds with a hit. Of some 83,000 tested, about 20% had one in any assay.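 How to read the values: 0–100, growth inhibition (40 = 60% inhibited); 0, no net growth; -100 to 0, cell death (-40 = 40% of starting cells died; -100 = all dead).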 Active and inactive are the calls of the source.

The test deals with SW-620 colon. The test is described as follows: NCI-60 one-dose screen, 48 h (100 = growth as untreated, 0 = no growth, -100 = all killed). Conditions: 10 µM unless noted. How it is done:
Growth inhibition of the SW-620 human tumor cell line is measured as a screen for anti-cancer activity. Cells are grown in 96 well plates and exposed to the test compound for 48 hours. Compounds are tested at a single concentration, which is 10^-5 M for most compounds. The reported endpoint is percent growth (GI% or GIPRCNT), where numbers from 0 - 100% represent growth inhibition, and numbers from -100% - 0 represent cell death. For example, a value of 40 represents 60% growth inhibition. A value of 0 means no net growth occurred over the course of the experiment. A value of -40 indicates 40% of cells at the beginning of the experiment died by the end of the experiment. A value of -100 means all cells are dead at the end of the experiment.
NCI-60 Human Tumor Cell Lines Screen was performed using the standard one-dose NCI protocol, which is described in more detail at https://dtp.cancer.gov/discovery_development/nci-60/default.htm.
Compounds with GIPRCNT values below 10 were considered active. Activity score was based on GIPRCNT using the following formula: […]
Score is 0 for GIPRCNT values of 100 or above, 50 for GIPRCNT values of 0, and 100 for GIPRCNT values of -100.
On to `CCOC(=O)CCC(=O)P(=O)(O)O`, for which the growth was 96.5% (inactive).
Next, `C=C(C)Cn1c(SCC(=O)c2cccs2)nc2sc3c(c2c1=O)CCCC3`: 38.6% (inactive); `COc1ccc(-c2ccc(-c3ccc(C(=N)N)nc3)s2)cc1`: -65.7% (active).
Under `CCOC(=O)c1ccc2c(c1)c1c(C)c3cnccc3c(C)c1n2C` stands -7.3% (active).
Next, `O=C1/C(=C/c2ccc(-c3ccc(Cl)cc3)o2)SC(=S)N1CCc1ccc(O)cc1`: 26.6% (inactive); `CNC1=C(Br)C(=O)c2c(C(=O)OC)c(C)nc(C)c2C1=O`: 48.2% (inactive); `Cc1nc2ccccc2c(/C=C/c2ccc(Br)cc2)c1C(=O)/C=C/c1ccccc1`: 2.35% (active).
Turning to `Nc1nc(N)c2c(n1)NC(c1cccc(Nc3ccnc4cc(C(F)(F)F)ccc34)c1)CC(c1ccc(Cl)cc1)=N2` (stereo not given), the growth was 25.6% (inactive).
Next, `CCOC(=O)CSc1nc2sc3c(c2c(=O)n1-c1ccccc1)CCCCC3`: 98.1% (inactive); `CCOC(=O)c1cc(C(=O)c2cc(OC)cc(OC)c2)n2ccccc12`: 28.2% (inactive); `Cn1ncc(CC(=O)O)c1-n1nnc2cc(Cl)ccc2c1=O`: 103% (inactive).
Next, `Cc1c(C(=O)C(SC(=S)N2CCOCC2)SC(=S)N2CCOCC2)nnn1-c1ccc([N+](=O)[O-])cc1`: 100% (inactive); `COC(=O)c1cc(-c2cc(OC)c(OC)c(OC)c2)[nH]c1N/N=C/c1c(Cl)cccc1Cl`: 44.9% (inactive).
Next, `O=c1ccc2nc(-c3ccccc3)nn(-c3ccccn3)c-2c1`: -46.2% (active).
For `COc1ccc(CNc2ccc3nc(CCC4CCCCC4)[nH]c3c2)cc1`, the growth is 75% (inactive).
Under `Nc1nc(Nc2ccc([N+](=O)[O-])cc2O)nc(C(Cl)(Cl)Cl)n1` stands 54.2% (inactive); under `CC1=C([Se]CC(OC(=O)[C@@H](CO)NC(=O)OC(C)(C)C)C(=O)NCCCCCC(=O)OCc2ccccc2)C(=O)c2ccccc2C1=O` (stereo not given in full), -42% (active).
Next, `O=C(Nc1cccc(Cl)c1)Oc1c(Cl)c(Cl)c(Cl)c(Cl)c1Cl`: 100% (inactive); `COc1ccc(NC(=O)CSc2oc(-c3ccccc3)nc2S(=O)(=O)c2ccc(Cl)cc2)c(OC)c1`: 81.7% (inactive); `Cc1ccc(-c2nnc(SCc3nc(N)nc(Nc4ccccc4F)n3)n2-c2ccccc2)cc1`: 93.6% (inactive).
Regarding `O=C(OCc1ccc2c(Br)cc(Br)c(O)c2n1)N1CCN(C(=O)c2cc3ccccc3[nH]2)CC1`, the growth was 25.3% (inactive).
Next, `COc1ccc(S(=O)(=O)Oc2ccc(-c3sc4cc(OS(=O)(=O)c5ccc(OC)cc5)ccc4c3C(=O)c3ccc(OCCN4CCCCC4)cc3)cc2)cc1`: 108% (inactive); `N#Cc1c(-c2ccc(Cl)cc2)nc(NN=Cc2cccc(Cl)c2)nc1N1CCOCC1`: 53.3% (inactive); `Clc1ccc(C2=Nn3c(nnc3-c3cc(Cl)cc(Cl)c3Cl)SC2)cc1`: 19.1% (inactive).
Under `COc1cc2c(cc1-c1c(C)noc1C)ncc1nc(C3CCOCC3)n(C3CCC(OC(F)F)CC3)c12` (stereo not given) stands 76.3% (inactive); under `C#CC(F)(F)[C@]1(O)CCC2C3CCC4=CC(=O)CCC4=C3[C@@H](c3ccc(N(C)C)cc3)C[C@@]21C` (stereo not given in full), 103% (inactive).
Next, `Cc1[nH]c(C2CC(c3ccc(C(F)(F)F)c(F)c3)=NN2C)c(C)c1C(=O)NCC(F)(F)F` (stereo not given): 103% (inactive).
As for `C#C[C@]1(O)CC[C@H]2[C@@H]3CC=C4c5sc(-c6cccc(C)c6)nc5CC[C@]4(C)[C@H]3CC[C@@]21C`, the growth was 84.8% (inactive).
`O=C(Oc1ccccc1)c1cc(O)c(O)c(O)c1`: the growth is 62.7% (inactive).
`O=C1NCCN1/N=C/c1c(Cl)n(Cc2ccc(Cl)cc2)c2ccccc12`: the growth was 108% (inactive).
Next, `C=CCn1c(SCC(=O)Nc2ccc(C(=O)/C=C/c3cc(OC)c(OC)c(OC)c3)cc2)nnc1-c1cc(-c2ccc(S(N)(=O)=O)cc2)nc2ccccc12`: 76.8% (inactive).
Under `COc1cc(-c2ccc(-c3ccc(C(=N)N)s3)s2)cc(OC)c1OC` stands -15.5% (active); under `COc1ccc(S(=O)(=O)N(C)c2oc(-c3ccc(Cl)cc3)nc2C#N)cc1`, 43.3% (inactive); under `C=C1CC[C@@H]2[C@](C)(COC(C)=O)[C@H](OC(C)=O)CC[C@@]2(C)[C@@H]1CC(Nc1ccc(S(=O)(=O)Nc2nccc(C)n2)cc1)C1=CCOC1=O` (stereo not given in full), -49.6% (active).
Next, `CCCCCCCCCCCCCCCCCCOc1ccccc1CC(=O)OCC[N+]1(C)CCCCC1`: 68.3% (inactive); `C#Cc1c(I)n(C2OC(CO[Si](C)(C)C(C)(C)C)C3OC(C)(C)OC32)c(=O)[nH]c1=O` (stereo not given): -98.3% (active).
Turning to `CN1CCN(Cc2ccc(NC(=O)c3cncc(C#Cc4cnc(N)c5ncccc45)c3)cc2Cl)CC1`, the growth is 2.96% (active).
Under `Cc1c(CC(=O)Nc2ccccc2)nnn1-c1ccccc1` stands 110% (inactive).
`COc1cc(C(=O)/C=C/c2c(-c3cccs3)nc3sc(C)cn23)cc(OC)c1OC`: the growth is 6.94% (active).
Under `CC(=O)Cc1nsc(NC(=O)c2cc(-c3cc(Cl)ccc3Cl)oc2C)n1` stands 107% (inactive).
